Screening results as filed in PubChem.
Most compounds without a hit are left out; they make up all but 1.1% or so of the library.
PLK1 PBD inh: inhibitors of human Plk1 polo box domain binding. Plk1 PBD phosphopeptide binding, fluorescence polarization. inhibition, %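 (tested at about 20 µM)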. 97,000 tested, 0.13% active. AID 693; in the data active = inhibition above about 34%, passing the limit was not always enough
Target sequence (P53350 whole entry, looked up, the tested form may be a part): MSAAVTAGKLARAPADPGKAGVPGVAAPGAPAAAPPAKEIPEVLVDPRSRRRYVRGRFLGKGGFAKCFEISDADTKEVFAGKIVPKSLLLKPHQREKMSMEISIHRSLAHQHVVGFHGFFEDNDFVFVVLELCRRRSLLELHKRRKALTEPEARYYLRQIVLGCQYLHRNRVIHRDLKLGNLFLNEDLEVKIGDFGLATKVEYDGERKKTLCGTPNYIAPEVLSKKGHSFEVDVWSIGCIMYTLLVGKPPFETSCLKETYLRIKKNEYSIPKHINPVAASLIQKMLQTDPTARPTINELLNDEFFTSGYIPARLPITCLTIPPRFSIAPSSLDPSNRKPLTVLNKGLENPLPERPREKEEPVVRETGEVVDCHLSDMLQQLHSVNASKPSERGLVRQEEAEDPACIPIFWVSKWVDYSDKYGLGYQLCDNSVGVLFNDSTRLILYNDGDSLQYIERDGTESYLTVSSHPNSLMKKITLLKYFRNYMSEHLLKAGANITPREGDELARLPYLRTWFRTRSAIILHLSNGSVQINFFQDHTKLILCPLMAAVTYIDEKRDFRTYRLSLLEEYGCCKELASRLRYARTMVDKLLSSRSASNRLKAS
Mac1 fbg enh: CD11b/CD18-fibrinogen binding enhancement; K562 CD11b/CD18 adhesion to fibrinogen, ATPlite luminescence; activation, % at 10 µM; 93,000 tested, 0.07% active; AID 1499;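 active = 10 µM primary screen giving 50% or more activity, confirmed by 40% or more on retest at that dose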
Calb biofilm kill: kills Candida albicans biofilms; C. albicans biofilm + clotrimazole, Alamar Blue; inhibition, % at 6 µM; 85,000 tested, 0.14% active;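 active = inhibition above 20%; inactive = inhibition below 20%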;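 note: preformed 24 hr biofilms exposed to compound for 48 hr; 0% = biofilm without compound and 100% = blank killed by clotrimazole plus chlorhexidine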
PLK1 inh: inhibitors of human PLK1 kinase; 97,000 tested, 0.53% active; recombinant PLK1 kinase, TR-FRET peptide phosphorylation; inhibition, % at 10 µM; AID 619;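 active = inhibition of 50% or more in the single-concentration screen; inactive = inhibition below 50%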;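 note: 0% = DMSO max control and 100% = H-89 dihydrochloride min control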
Mac1 fbg inh: blocks human CD11b/CD18 adhesion to fibrinogen; inhibition, % at 10 µM; K562 CD11b/CD18 adhesion to fibrinogen, ATPlite luminescence; Mn2+ added to activate the integrin; 93,000 tested, 0.54% active; AID 1497; P05107+P11215;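 active = primary inhibition of 50% or more at 10 µM, then 40% or more on retest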
An asterisk follows results filed as active; nt = no result given.

SMILES	PLK1 PBD inh	Mac1 fbg enh	Calb biofilm kill	PLK1 inh	Mac1 fbg inh
COc1cc(/C=C(/C#N)c2nc3ccccc3[nH]2)ccc1OCC(=O)Nc1ccccc1C	12	204*	nt	-15	-3
Cc1ccccc1NC(=O)/C(=C/c1ccco1)c1ccccc1	-7	2	3	-3	7
Cc1ccccc1-c1nc(CS(=O)CC(=O)NCCN2CCOCC2)c(C)o1 (stereo not given)	-24	-1	7	0	-5
CCc1cc(=O)oc2cc3occ(-c4ccc(OC)c(F)c4)c3cc12	nt	15	nt	nt	20
COCCn1c(-c2ccc(Cl)cc2)cnc1SCC(=O)NCCc1ccc(OC)c(OC)c1	nt	-2	nt	nt	53*
COc1cc(-c2nnc(CSc3nnc(Nc4ccc(Oc5ccccc5)cc4)s3)o2)cc(OC)c1OC	nt	32	nt	nt	-1
O=C(NNC(=O)c1ccco1)c1cccc([N+](=O)[O-])c1	-4	0	nt	-5	-6
Cc1nc(N)sc1N=Nc1ccc(F)cc1	-5	30	nt	59*	9
O=C1c2ccccc2C(O)(c2ncc[nH]2)N1CCc1ccccc1 (stereo not given)	25	0	5	-11	10
CCc1nc(C)cn1S(=O)(=O)c1cc(C)c(OC)cc1C	-10	-10	14	-13	-2
O=C(NCc1ccccc1)c1ccc(C(=O)N(C2CCCCC2)C2CCCCC2)cc1	15	0	76*	-2	-20
COc1ccc2c(c1)[nH]c1c(N3CCN(Cc4ccc5c(c4)OCO5)CC3)ncnc12	-10	-12	nt	15	83*
CN(C)c1ccc(/C=C/c2ccc3ccccc3[n+]2C)cc1	nt	-7	nt	nt	79*
C=CCOC(=O)/C(=C\C=C\c1ccccc1)NC(=O)c1ccccc1	nt	5	nt	nt	-3
O=C(O)c1cccc(CSc2nc(-c3ccc(Cl)cc3)cc(C(F)(F)F)n2)c1	-14	-3	nt	-2	75*
CC(C)(C)C1CCc2c(sc(NC(=O)c3cc(C4CC4)on3)c2C#N)C1 (stereo not given)	-2	-5	9	-16	54*
FC(F)Sc1ccc(NC(=S)NCC2CCCCC2)cc1	19	-10	9	-10	92*
Cc1noc(C(=O)N2CC3(C)CC2CC(C)(C)C3)c1Cl (stereo not given)	12	1	9	70*	-16
COc1ccc(-n2c(Cc3cccn3C)nnc2SCC(=O)NC2CCCCC2)cc1	nt	2	64*	nt	-4
Cc1ccc(-c2nc3cnccn3c2Nc2c(C)cccc2C)o1	-19	4	9	-6	8
O=C(Nc1ccc(Cc2ccncc2)cc1)c1ccc(S(=O)(=O)N2CCOCC2)cc1	-4	-10	-6	-9	93*
COc1ccc(Cc2nc(C(=O)Nc3ccccc3)cs2)cc1	32	-7	3	-9	88*
COC(=O)C(C(C)=O)C1=C/C(=N\S(=O)(=O)c2ccc(C)cc2)c2ccccc2C1=O (stereo not given)	6	-2	0	-5	66*
COc1ccc(Cl)cc1C(=O)NNC(=S)NC(=O)c1cc(-c2ccccc2)nc2ccccc12	1	62*	nt	-9	16
O=[N+]([O-])c1ccc(N=Nc2ccc(O)cc2O)cc1	-9	-9	1	-7	94*
SMILES	PLK1 PBD inh	Mac1 fbg enh	Calb biofilm kill	PLK1 inh	Mac1 fbg inh
COC(=O)c1sccc1NC(=O)COc1ccccc1Cl	nt	0	nt	nt	0
CCOC(=O)NC(=O)/C(C#N)=N/Nc1c(F)cccc1F	19	0	5	-3	-1
Cc1ccc2c(nc3s/c(=C/c4cccs4)c(=O)n32)c1C	nt	33	8	nt	15
O=C(N/N=C/c1cccc(Cl)c1Cl)Nc1ccccc1	-10	nt	nt	-10	nt
COc1ccc(CCNc2nc(-c3sc(C)nc3C)cs2)cc1OC	0	-7	3	-14	60*
Cn1c(=O)c2c(nc(CN3CCN(Cc4ccccc4)CC3)n2Cc2ccccc2)n(C)c1=O	nt	5	20*	nt	-3
CO[C@H]1C=CO[C@@]2(C)Oc3c(C)c(O)c4c(O)c(c(C=NN5CCN(C)CC5)c(O)c4c3C2=O)NC(=O)C(C)=CC=C[C@H](C)[C@H](O)[C@@H](C)[C@@H](O)[C@@H](C)[C@H](OC(C)=O)[C@@H]1C	nt	nt	30*	nt	nt
CC(C)(C)c1ccc(-c2csc(NNC3=NCCCCC3)n2)cc1	-31	-5	nt	-18	89*
O=C(Nc1nncs1)C1COc2ccccc2O1 (stereo not given)	4	1	8	-3	-2
O=[N+]([O-])c1ccc(-c2nnc(CSc3nc(-c4ccccc4)nc4ccc(F)cc34)o2)cc1	-20	nt	3	-9	nt
O=C(CSc1ccccc1)Nc1ccncc1	7	-5	9	-7	-3
CCOC(=O)c1ccc(-n2c(C)nc3c(cnn3-c3ccccc3Cl)c2=O)cc1	-7	-2	4	-12	-39
CCOC(=O)CCSc1nc(-c2ccccc2)cc(C(F)(F)F)n1	14	nt	6	-15	nt
COc1ccccc1-n1c(=O)oc2ccc(Cl)cc2c1=O	-9	-12	2	-10	96*
CS(=O)(=O)c1ccc2nc(N)sc2c1	38	4	nt	-8	-18
Cc1ccc(C(=O)C[n+]2cc(-c3ccc(C)cc3)n3c2CCCCC3)cc1	-13	-6	nt	-4	54*
Cc1sc2ncnc(NCC3(N4CCOCC4)CCCCC3)c2c1C	11	0	1	-5	52
O=C(Nc1ccccc1Cl)N1CCN(c2ccccn2)CC1	-18	nt	4	-14	nt
CCOC(=O)CSC(C)C(=O)Nc1nnc(C(C)C)s1 (stereo not given)	-6	nt	7	64*	nt
CCOC(=O)c1c(NC(=S)NC(=O)c2ccc(Cn3cc(Cl)cn3)o2)sc2c1CCC(C)C2 (stereo not given)	2	201*	nt	-7	-2
Cc1cc(OCC(=O)Nc2ccncc2)cc(C)c1Br	11	-9	4	12	84*
Fc1ccc(Cc2nnc(-c3cccs3)o2)cc1	nt	nt	24*	nt	nt
Cc1ccc2[nH]c3c(N4CCN(Cc5ccc6c(c5)OCO6)CC4)ncnc3c2c1	-5	-7	6	6	91*
CCOc1ccc(-c2onc(C(F)(F)F)c2-c2cscn2)c(O)c1	-10	-1	nt	-11	8
CSc1nc(C)cc(OCC(=O)N/N=C/c2ccccc2O)n1	nt	5	nt	nt	-14
SMILES	PLK1 PBD inh	Mac1 fbg enh	Calb biofilm kill	PLK1 inh	Mac1 fbg inh
Cc1oc(-c2cccc(Cl)c2)nc1CN1CCC(C(=O)NCCCN2CCCC2=O)CC1	-23	12	5	-6	-1
COc1ccc(-n2c(NC(=O)c3ccc(Br)o3)c(C#N)c3nc4ccccc4nc32)cc1	-38	-11	nt	-16	90*
N#C/C(=C\c1ccc(-c2ccc([N+](=O)[O-])cc2Br)o1)C(=O)N1CCN(c2ccccc2)CC1	nt	43	nt	nt	-13
C/C(=N\NC(=O)c1ccc(Br)cc1)C1C(=O)c2ccccc2C1=O	28	-7	nt	-14	97*
CCn1c2ccccc2c2cc(NS(=O)(=O)c3ccccc3C)ccc21	-18	nt	nt	-4	nt
CCCCOc1ccc(C(=O)NC)cc1	15	6	5	-6	-12
